Assay results reported in ChEMBL document CHEMBL1961873, “Compounds: GSK PKIS; Assays: Nanosyn kinase panel” (2012).

Key:
[1] = biological target: T1, Serine/threonine-protein kinase Nek9 (Homo sapiens) (UniProt Q8TD19); conditions: at 1 µM;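 also: each value is a mean percent inhibition of NEK9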
T1 sequence (whole entry): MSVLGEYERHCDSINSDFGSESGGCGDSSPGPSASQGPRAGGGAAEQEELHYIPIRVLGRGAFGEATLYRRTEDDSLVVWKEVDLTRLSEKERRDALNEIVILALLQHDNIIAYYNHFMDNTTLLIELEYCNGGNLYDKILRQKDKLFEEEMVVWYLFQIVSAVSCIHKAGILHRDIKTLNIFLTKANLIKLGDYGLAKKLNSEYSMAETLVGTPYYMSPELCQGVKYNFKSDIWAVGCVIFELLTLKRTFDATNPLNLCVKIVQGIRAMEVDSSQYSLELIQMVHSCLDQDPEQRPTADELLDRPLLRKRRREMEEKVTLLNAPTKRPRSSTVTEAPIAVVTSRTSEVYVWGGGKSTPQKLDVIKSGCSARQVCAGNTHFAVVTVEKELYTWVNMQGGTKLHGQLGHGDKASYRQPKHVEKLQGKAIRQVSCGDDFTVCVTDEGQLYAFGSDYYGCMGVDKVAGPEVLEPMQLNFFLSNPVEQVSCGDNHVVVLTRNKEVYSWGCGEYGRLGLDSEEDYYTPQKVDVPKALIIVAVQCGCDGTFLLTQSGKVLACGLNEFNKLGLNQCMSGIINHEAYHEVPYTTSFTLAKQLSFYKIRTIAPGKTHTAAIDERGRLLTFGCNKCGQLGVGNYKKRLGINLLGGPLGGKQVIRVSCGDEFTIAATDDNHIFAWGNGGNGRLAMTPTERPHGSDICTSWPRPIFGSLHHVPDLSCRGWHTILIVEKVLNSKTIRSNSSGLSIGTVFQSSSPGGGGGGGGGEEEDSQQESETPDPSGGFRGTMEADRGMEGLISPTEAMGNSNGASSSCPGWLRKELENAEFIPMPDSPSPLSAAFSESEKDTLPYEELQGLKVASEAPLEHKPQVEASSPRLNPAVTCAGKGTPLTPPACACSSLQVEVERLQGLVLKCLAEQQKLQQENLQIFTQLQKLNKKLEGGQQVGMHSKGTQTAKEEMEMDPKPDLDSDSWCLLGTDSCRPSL

[2] = biological target: Serine/threonine-protein kinase PLK1 (Homo sapiens) (UniProt P53350); conditions: at 0.1 µM
[3] = biological target: Serine/threonine-protein kinase PLK1 (Homo sapiens) (UniProt P53350); conditions: at 1 µM
[4] = biological target: T2, Dual specificity protein kinase TTK (Homo sapiens) (UniProt P33981); conditions: at 0.1 µM
T2 sequence (whole entry): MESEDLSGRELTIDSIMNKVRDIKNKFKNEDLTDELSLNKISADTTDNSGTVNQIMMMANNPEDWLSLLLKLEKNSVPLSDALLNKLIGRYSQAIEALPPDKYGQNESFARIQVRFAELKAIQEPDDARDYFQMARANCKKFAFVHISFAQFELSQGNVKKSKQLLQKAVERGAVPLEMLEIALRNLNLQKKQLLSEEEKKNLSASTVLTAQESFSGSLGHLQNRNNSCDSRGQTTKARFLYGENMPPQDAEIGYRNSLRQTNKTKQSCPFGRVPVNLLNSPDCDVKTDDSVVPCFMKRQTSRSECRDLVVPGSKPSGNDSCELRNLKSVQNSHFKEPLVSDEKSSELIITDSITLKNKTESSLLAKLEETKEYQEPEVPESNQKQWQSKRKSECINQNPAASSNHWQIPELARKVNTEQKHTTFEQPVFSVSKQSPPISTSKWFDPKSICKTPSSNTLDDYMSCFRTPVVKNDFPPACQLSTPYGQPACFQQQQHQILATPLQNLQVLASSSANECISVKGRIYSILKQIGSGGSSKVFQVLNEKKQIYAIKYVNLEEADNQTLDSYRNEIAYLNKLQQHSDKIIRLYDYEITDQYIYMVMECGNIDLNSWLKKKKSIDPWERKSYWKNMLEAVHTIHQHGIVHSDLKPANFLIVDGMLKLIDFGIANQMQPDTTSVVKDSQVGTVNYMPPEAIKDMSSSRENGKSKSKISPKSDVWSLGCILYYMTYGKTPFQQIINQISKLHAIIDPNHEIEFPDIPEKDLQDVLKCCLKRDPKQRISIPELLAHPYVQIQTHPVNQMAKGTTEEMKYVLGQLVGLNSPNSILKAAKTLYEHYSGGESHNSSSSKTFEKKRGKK

[5] = tested on: T3, Receptor-type tyrosine-protein kinase FLT3 (Homo sapiens), P36888 [D835Y]; conditions: at 1 µM
T3 sequence (whole entry): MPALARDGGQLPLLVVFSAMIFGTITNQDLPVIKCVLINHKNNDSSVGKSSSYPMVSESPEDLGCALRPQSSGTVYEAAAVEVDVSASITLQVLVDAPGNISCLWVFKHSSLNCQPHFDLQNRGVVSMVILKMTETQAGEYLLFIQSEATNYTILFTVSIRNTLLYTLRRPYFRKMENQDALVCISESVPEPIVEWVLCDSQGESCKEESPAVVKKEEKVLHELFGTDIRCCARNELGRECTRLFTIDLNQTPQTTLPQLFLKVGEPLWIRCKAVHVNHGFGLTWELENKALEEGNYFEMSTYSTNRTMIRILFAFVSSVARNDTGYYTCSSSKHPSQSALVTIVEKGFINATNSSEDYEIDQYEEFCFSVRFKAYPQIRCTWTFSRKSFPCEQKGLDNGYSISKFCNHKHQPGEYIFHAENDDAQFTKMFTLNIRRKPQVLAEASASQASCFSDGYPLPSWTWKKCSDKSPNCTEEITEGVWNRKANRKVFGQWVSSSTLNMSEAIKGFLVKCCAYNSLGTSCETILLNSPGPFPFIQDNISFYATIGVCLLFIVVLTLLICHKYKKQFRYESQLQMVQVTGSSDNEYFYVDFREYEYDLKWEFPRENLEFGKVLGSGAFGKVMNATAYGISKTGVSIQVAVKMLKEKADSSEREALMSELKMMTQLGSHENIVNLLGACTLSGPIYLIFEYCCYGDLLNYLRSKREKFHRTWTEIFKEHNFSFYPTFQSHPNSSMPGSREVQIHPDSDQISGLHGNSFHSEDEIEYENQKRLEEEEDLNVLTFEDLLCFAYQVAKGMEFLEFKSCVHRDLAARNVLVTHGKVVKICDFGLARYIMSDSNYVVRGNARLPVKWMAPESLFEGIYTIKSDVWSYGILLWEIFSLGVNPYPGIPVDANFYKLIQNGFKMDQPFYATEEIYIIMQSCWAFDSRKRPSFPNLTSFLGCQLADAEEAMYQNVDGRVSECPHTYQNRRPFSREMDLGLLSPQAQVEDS

[6] = biological target: Vascular endothelial growth factor receptor 3 (Homo sapiens) (UniProt P35916); conditions: at 0.1 µM
[7] = biological target: Vascular endothelial growth factor receptor 3 (Homo sapiens) (UniProt P35916); conditions: at 1 µM
[8] = biological target: Macrophage colony-stimulating factor 1 receptor (Homo sapiens) (UniProt P07333); conditions: at 0.1 µM
[9] = biological target: Macrophage colony-stimulating factor 1 receptor (Homo sapiens) (UniProt P07333); conditions: at 1 µM
[10] = biological target: Tyrosine-protein kinase Fyn (Homo sapiens) (UniProt P06241); conditions: at 0.1 µM
Sequence of Tyrosine-protein kinase Fyn (Homo sapiens) (P06241 2-537 limits assumed): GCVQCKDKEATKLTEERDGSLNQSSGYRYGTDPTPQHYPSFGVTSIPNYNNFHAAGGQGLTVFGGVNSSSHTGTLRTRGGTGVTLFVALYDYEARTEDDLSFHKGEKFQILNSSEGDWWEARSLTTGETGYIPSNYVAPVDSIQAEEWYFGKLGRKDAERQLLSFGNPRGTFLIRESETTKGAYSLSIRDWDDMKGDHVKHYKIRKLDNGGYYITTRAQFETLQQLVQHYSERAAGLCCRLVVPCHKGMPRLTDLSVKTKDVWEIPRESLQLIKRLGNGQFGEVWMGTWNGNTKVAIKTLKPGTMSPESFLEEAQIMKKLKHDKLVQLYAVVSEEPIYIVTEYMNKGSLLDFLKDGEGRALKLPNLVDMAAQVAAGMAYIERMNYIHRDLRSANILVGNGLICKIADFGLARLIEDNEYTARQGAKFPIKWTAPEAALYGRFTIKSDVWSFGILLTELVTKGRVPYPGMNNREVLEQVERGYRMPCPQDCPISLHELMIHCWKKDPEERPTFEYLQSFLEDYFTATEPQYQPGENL

Sequence of Macrophage colony-stimulating factor 1 receptor (Homo sapiens) (P07333 whole entry): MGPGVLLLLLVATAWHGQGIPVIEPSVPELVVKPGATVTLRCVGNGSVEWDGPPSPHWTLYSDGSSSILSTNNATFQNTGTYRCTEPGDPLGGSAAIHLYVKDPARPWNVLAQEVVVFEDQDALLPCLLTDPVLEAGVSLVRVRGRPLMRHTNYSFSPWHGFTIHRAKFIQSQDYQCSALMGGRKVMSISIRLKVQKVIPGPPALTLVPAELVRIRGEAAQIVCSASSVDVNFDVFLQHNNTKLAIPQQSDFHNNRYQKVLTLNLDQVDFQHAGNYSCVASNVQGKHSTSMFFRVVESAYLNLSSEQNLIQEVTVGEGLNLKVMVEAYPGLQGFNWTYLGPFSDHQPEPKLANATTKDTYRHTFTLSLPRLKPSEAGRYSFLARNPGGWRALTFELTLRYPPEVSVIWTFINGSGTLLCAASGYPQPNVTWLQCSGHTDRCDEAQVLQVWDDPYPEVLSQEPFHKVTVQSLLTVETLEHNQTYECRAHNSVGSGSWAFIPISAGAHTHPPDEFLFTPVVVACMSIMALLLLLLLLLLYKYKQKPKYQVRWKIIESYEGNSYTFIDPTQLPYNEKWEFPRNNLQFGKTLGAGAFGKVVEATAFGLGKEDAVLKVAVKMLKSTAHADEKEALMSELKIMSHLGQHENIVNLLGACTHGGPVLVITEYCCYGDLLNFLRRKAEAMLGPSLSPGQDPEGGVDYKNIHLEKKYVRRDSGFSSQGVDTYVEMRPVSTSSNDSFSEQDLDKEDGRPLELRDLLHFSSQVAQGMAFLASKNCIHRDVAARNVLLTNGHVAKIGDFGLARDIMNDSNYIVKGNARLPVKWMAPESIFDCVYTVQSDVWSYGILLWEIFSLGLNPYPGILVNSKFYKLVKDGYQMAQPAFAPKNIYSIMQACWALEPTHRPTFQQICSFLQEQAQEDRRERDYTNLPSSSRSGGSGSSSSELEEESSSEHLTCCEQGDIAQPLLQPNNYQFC
Sequence of Serine/threonine-protein kinase PLK1 (Homo sapiens) (P53350 whole entry): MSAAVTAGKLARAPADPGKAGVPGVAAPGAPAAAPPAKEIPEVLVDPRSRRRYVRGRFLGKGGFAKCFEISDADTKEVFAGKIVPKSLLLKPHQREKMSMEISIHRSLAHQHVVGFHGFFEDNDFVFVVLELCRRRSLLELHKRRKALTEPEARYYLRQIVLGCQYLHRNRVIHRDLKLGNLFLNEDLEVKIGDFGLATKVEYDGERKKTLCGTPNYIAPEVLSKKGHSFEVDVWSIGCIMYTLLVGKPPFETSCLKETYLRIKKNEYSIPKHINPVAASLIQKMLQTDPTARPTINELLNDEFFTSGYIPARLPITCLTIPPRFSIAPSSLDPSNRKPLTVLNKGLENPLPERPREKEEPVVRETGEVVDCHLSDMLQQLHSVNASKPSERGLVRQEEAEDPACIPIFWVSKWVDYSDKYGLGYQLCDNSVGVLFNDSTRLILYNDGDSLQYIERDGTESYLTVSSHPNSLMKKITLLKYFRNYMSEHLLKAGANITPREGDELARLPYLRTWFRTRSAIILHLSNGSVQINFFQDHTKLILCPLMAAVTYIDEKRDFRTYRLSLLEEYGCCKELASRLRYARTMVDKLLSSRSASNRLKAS
Sequence of Vascular endothelial growth factor receptor 3 (Homo sapiens) (P35916 whole entry): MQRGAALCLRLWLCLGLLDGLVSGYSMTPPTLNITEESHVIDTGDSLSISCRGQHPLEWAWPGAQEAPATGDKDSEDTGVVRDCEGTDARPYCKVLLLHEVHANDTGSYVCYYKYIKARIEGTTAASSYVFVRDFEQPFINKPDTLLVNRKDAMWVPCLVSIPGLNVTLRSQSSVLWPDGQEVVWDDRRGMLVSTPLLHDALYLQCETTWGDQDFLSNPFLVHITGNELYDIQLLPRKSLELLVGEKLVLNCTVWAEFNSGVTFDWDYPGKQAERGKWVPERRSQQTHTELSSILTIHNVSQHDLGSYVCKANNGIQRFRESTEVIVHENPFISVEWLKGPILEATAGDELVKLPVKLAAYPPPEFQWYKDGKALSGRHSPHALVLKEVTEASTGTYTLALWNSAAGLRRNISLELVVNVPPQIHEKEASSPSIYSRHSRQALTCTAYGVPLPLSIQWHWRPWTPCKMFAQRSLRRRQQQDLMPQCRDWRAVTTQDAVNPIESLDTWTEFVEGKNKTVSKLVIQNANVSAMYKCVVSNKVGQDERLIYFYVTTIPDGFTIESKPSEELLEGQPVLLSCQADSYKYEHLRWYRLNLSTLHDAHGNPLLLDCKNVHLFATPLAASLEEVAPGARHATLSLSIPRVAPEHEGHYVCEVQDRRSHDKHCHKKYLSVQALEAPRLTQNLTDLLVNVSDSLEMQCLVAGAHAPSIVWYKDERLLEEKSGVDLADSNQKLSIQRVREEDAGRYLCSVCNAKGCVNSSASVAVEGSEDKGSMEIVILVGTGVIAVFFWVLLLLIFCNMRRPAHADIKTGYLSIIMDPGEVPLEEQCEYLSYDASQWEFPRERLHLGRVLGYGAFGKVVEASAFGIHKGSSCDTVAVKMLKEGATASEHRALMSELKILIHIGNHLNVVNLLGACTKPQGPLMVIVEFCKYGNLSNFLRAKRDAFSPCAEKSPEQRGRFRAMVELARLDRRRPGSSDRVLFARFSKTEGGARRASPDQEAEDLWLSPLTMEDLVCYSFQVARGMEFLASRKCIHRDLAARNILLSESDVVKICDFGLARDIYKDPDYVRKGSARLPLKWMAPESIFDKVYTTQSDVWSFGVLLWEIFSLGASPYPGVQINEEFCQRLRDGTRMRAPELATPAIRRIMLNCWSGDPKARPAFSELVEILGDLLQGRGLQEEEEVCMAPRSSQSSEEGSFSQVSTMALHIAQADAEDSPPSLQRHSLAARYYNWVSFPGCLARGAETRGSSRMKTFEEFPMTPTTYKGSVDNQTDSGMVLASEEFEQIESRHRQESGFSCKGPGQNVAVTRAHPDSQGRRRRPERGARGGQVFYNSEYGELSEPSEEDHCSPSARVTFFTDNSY

Compound | inhibition [1] | inhibition [2] | inhibition [3] | inhibition [4] | inhibition [5] | inhibition [6] | inhibition [7] | inhibition [8] | inhibition [9] | inhibition [10]
COc1ccc(-c2nn3ncccc3c2-c2ccnc(Nc3ccc4c(c3)OCCO4)n2)cc1 | 8.39% | 2.68% | 2.45% | 4.08% | 0.07% | 8.62% | 56.4% | 19.6% | 66.8% | 5.65%
O=S(=O)(CCNCc1ccc(-c2ccc3ncnc(Nc4ccc(OCc5cccc(F)c5)c(Cl)c4)c3c2)o1)c1ccccc1 | 4.64% | 6% | 5.8% | 7.34% | -1.66% | 4.59% | 7.11% | 2.22% | 8.85% | 2.58%
O=C(Nc1n[nH]c2cc(-c3ccc(F)cc3)ccc12)C1CC1 | 6.43% | 2.87% | 1.93% | 6.08% | 1.98% | 1.27% | 1.78% | 1.64% | 1.6% | 2.62%
COc1cc2c(cc1Nc1nc(Nc3ccsc3C(N)=O)c3cc[nH]c3n1)N(C(=O)CN(C)C)CCC2(C)C | 9.86% | 56.7% | 89.4% | 40% | 22.1% | 3.15% | 5.12% | 81.7% | 94.3% | 0.64%
CCOc1ccc2c(-c3ccnc(Nc4cccc(C(F)(F)F)c4)n3)cnn2n1 | 4.9% | 0.64% | 1.39% | 3.43% | 5.75% | 2.01% | 3.46% | -2.9% | 14.1% | 1.07%
COC(=O)Nc1nc2ccc(S(=O)(=O)c3ccc(NC(=O)Nc4cc(C(F)(F)F)ccc4F)cc3)cc2[nH]1 | 7.16% | 3.83% | 2.15% | 5.04% | 7.26% | 0.23% | 0.36% | -1.07% | 2.06% | 1.02%
CN(C)CCOc1ccc(-c2nc(-c3ccncc3)c(-c3ccc4c(c3)CC/C4=N\O)[nH]2)cc1 | 4.4% | 2.08% | 2.04% | 6.91% | 7.87% | 1.85% | 3.47% | -1.89% | 4.02% | 0.02%
[O-][S+]1CCN(Cc2ccc(-c3ccc4ncnc(Nc5ccc(OCc6cccc(F)c6)c(Cl)c5)c4c3)o2)CC1 | 11.6% | 4.06% | 4.68% | 14.8% | -0.26% | 4.68% | 7.72% | 1.84% | 5.71% | 1.57%
Cc1ccc(O)cc1Nc1ccnc2cc(-c3ccccn3)ccc12 | -1.26% | 3.38% | 4.98% | 6.34% | 4.47% | 62.5% | 88.8% | 4.3% | 20.4% | 55.6%
CNC(=O)c1cc(-c2ccc(F)cc2)cc(-c2ccc(S(=O)(=O)N3CCCC3)cc2)c1N | 7.69% | 2.97% | 3.38% | 4.67% | 5.93% | 0.74% | 2.49% | 0.47% | 1.28% | 1.22%
O=C(O[C@H]1CN[C@H](C#Cc2cc3ncnc(Nc4ccc(Cc5ccccc5)cc4)c3s2)C1)N1CCOCC1 | 7.49% | 1.59% | 1.47% | 3.54% | -0.77% | -2.62% | 4.62% | -3.48% | 3.66% | -0.06%
COc1ccc(CNC(=O)c2ccc(-c3cc(-c4nnc(C)o4)ccc3C)cc2)cc1 | 6.3% | 2.95% | 1.61% | 1.98% | -2.55% | -1.03% | -1.53% | 1.47% | 0.46% | 0.71%
Nc1nc(-c2ccc(F)cc2)c(-c2ccc3ncccc3n2)s1 | 11.1% | 3.57% | 6.9% | 9.86% | 6.56% | 4.58% | 11.6% | 3.44% | 7.59% | 2.8%
Nc1nc(-c2cccc(Cl)c2)c(-c2ccc3ncccc3n2)s1 | 12.5% | 3.47% | 4.49% | 14% | 0.82% | 0.27% | 9.77% | 1.82% | 2.3% | 4.49%
COc1cccc(-n2ncc3c(N/N=C/c4ccc(F)cc4)ncnc32)c1 | 6.76% | 1.91% | 4.22% | 7.93% | 12.3% | 7.04% | 6.84% | 6.04% | 5.69% | 8.43%
CCN1CCC(CC(=O)Nc2n[nH]c3nnc(-c4cccc(F)c4F)cc23)CC1 | -3.93% | 2.14% | -0.76% | 4.15% | -2.23% | 1.01% | 1.82% | -1.12% | 5.72% | -0.21%
COC(=O)c1sc(-n2cnc3cc(OC)c(OC)cc32)cc1OCc1ccccc1C(F)(F)F | 7% | 3.92% | 14.4% | 12.7% | 0.96% | 8.44% | 50.2% | 16.2% | 60.9% | 15.6%
